Results taken from PubChem BioAssay AID1159580 (chemical genetic matrix, 2015).
Where “and” joins values, the source holds several entries; their conditions need not be identical. Identical values can stand only once. About 2,000 (36%) of roughly 5,500 compounds were called active. Not shown: some 18% with an inconclusive outcome. Rule as the data show it: active = normalized growth mostly below about 0.91 (no sharp cut-off); inconclusive = no clear call, values can overlap the other calls; inactive = mostly above about 0.92. Some of the results follow.

Assay: chemical genetic growth profiling, strain panel (AID 1159580);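 also: tested at 20 µM; growth read once vehicle control cultures reached saturation at 30 °C; 1 = growth at the plate median or of vehicle wells; lower values mean less growth of the strain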
Conditions: S. cerevisiae deletion strains, growth OD

Measured: normalized growth

ClC1=C(Cl)C2(Cl)C3C(Cl)C=CC3C1(Cl)C2(Cl)Cl (configuration not stated)
active: locus YDR159W, strain sac3, active compounds read low 0.817 | locus YJL129C, strain trk1, active compounds read low 0.854
inactive: locus YAL013W, strain DEP1, active compounds read low 0.999 | locus YAL021C, strain ccr4, active compounds read low 0.99 | locus YAL026C, strain drs2, active compounds read low 0.999 | locus YAL030W, strain snc1, active compounds read low 1.01 | locus YBL061C, strain skt5, active compounds read low 1.01 | locus YBR009C, strain hhf1, active compounds read low 0.983 | locus YBR021W, strain FUR4, active compounds read low 0.987 | locus YBR023C, strain chs3, active compounds read low 0.998 | locus YBR171W, strain sec66, active compounds read low 0.994 | locus YBR229C, strain ROT2, active compounds read low 0.991 | locus YBR231C, strain swc5, active compounds read low 0.999 | locus YBR279W, strain paf1, active compounds read low 1 | locus YCL011C, strain gbp2, active compounds read low 0.996 | locus YCL016C, strain dcc1, active compounds read low 0.998 | locus YCL029C, strain bik1, active compounds read low 0.965 | locus YCL061C, strain MRC1, active compounds read low 0.996 | locus YCL069W, strain vba3, active compounds read low 1.01 | locus YCR088W, strain abp1, active compounds read low 0.998 | locus YDL005C, strain med2, active compounds read low 1.01 | locus YDL035C, strain GPR1, active compounds read low 0.962 | locus YDL040C, strain nat1, active compounds read low 1.01 | locus YDL074C, strain BRE1, active compounds read low 1 | locus YDL101C, strain DUN1, active compounds read low 0.989 | locus YDL134C, strain PPH21, active compounds read low 0.99 | locus YDL185W, strain tfp1, active compounds read low 0.983 | locus YDL192W, strain arf1, active compounds read low 0.98 | locus YDR001C, strain nth1, active compounds read low 1 | locus YDR069C, strain doa4, active compounds read low 0.981 | locus YDR101C, strain arx1, active compounds read low 0.992 | locus YDR137W, strain rgp1, active compounds read low 0.925 | locus YDR150W, strain NUM1, active compounds read low 0.995 | locus YDR162C, strain NBP2, active compounds read low 0.999 | locus YDR195W, strain ref2 0.913 | locus YDR297W, strain sur2, active compounds read low 1 | locus YDR318W, strain mcm21, active compounds read low 0.978 | locus YDR334W, strain swr1, active compounds read low 1.02 | locus YDR335W, strain msn5, active compounds read low 1.01 | locus YDR388W, active compounds read low 0.974 | locus YDR392W, strain spt3, active compounds read low 0.975 | locus YDR502C, strain sam2, active compounds read low 0.984 | locus YEL003W, strain gim4, active compounds read low 0.995 | locus YEL037C, strain rad23, active compounds read low 1.01 | locus YEL061C, strain CIN8 (second series), active compounds read low 1.01 | locus YEL061C, strain CIN8, active compounds read low 1 | locus YER015W, strain faa2, active compounds read low 0.992 | locus YER016W, strain bim1, active compounds read low 1 | locus YER110C, active compounds read low 0.978 | locus YER111C, strain swi4, active compounds read low 1 | locus YER155C, strain BEM2 (second series), active compounds read low 0.998 | locus YER155C, strain BEM2, active compounds read low 1.01 | locus YER167W, strain BCK2, active compounds read low 0.98 | locus YFR010W, strain ubp6, active compounds read low 0.995 | locus YGL078C, strain dbp3, active compounds read low 0.988 | locus YGL086W, strain mad1, active compounds read low 0.99 | locus YGL167C, strain pmr1, active compounds read low 0.998 | locus YGL173C, strain kem1, active compounds read low 0.993 | locus YGL227W, strain vid30, active compounds read low 1 | locus YGL240W, strain doc1, active compounds read low 0.986 | locus YGL248W, strain PDE1, active compounds read low 0.991 | locus YGL253W, strain hxk2, active compounds read low 0.999 | locus YGR078C, strain PAC10, active compounds read low 0.993 | locus YGR135W, strain pre9, active compounds read low 0.982 | locus YGR229C, strain SMI1, active compounds read low 0.985 | locus YGR252W, strain gcn5, active compounds read low 0.957 | locus YHR013C, strain ard1, active compounds read low 0.904 | locus YHR027C, strain rpn1, active compounds read low 0.995 | locus YHR030C, strain SLT2, active compounds read low 1 and 1.04 | locus YHR079C, strain IRE1 (second series), active compounds read low 0.973 | locus YHR079C, strain IRE1, active compounds read low 1 | locus YHR094C, strain hxt1, active compounds read low 0.988 | locus YHR129C, strain ARP1, active compounds read low 0.997 | locus YHR142W, strain chs7, active compounds read low 0.996 | locus YHR200W, strain rpn10, active compounds read low 0.987 | locus YIL066C, strain RNR3, active compounds read low 0.971 | locus YIL073C, strain SPO22, active compounds read low 0.922 | locus YIL125W, strain kgd1, active compounds read low 1 | locus YIR030C, strain dcg1, active compounds read low 0.989 | locus YJL092W, strain hpr5, active compounds read low 0.998 | locus YJL095W, strain BCK1 (second series), active compounds read low 1 | locus YJL095W, strain BCK1, active compounds read low 1.03 and 1.04 | locus YJL115W, strain asf1, active compounds read low 0.995 | locus YJL134W, strain LCB3, active compounds read low 0.984 | locus YJL154C, strain vps35, active compounds read low 1 | locus YJL164C, strain tpk1, active compounds read low 0.953 | locus YJL166W, strain qcr8, active compounds read low 0.943 | locus YJL168C, strain set2, active compounds read low 0.977 | locus YJL187C, strain SWE1 (second series), active compounds read low 0.989 | locus YJL187C, strain SWE1, active compounds read low 1.01 | locus YJR043C, strain POL32, active compounds read low 0.997 | locus YJR066W, strain TOR1, active compounds read low 0.961
